Screening data deposited in PubChem BioAssay by National Center for Advancing Translational Sciences (NCATS).
ALOX12 inh: inhibitors of human 12S-lipoxygenase ALOX12. P18054. purified 12hLO, xylenol orange hydroperoxide absorbance. Potency, µM (doses to about 108 µM), for the others: top-dose activity change, negative = inhibition, most hits filed as inhibitors. 580,000 compounds, 1.1% hits. AID 1671190
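Hydroperoxide product was detected by ferrous iron/xylenol orange as the 573 to 405 nm absorbance ratio. Arachidonic acid at 40 uM (final) was turned over for 30 min at room temperature by 150 nM human 12hLO, pH 7.0 Hepes buffer, after 15 min compound preincubation.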
VDR inh: blocks the human vitamin D receptor. P11473. VDR-SRC2-3 peptide fluorescence polarization, 2 h. Potency, µM, without a hit: max response, negative = inhibition, actives largely listed as inhibitors. 400,000 compounds, 0.93% hits. AID 504847
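The screen uses fluorescence polarization to detect compounds that interfere with recruitment of the SRC2-3 coactivator peptide to VDR; plates are read after 2 h at room temperature.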
PLK1 PBD block: blocks phosphopeptide binding to human PLK1 polo-box domain; Plk1 PBD binding of FITC phosphopeptide, fluorescence polarization; Potency, µM, inactives show max response, negative = inhibition, usual class: inhibitors; P53350; 360,000 compounds, 2.8% hits; also: series mostly up to about 57 µM; nearly all actives have a fitted effect of over 65% in size
Target sequence (P53350 whole entry, looked up, the tested form may be a part): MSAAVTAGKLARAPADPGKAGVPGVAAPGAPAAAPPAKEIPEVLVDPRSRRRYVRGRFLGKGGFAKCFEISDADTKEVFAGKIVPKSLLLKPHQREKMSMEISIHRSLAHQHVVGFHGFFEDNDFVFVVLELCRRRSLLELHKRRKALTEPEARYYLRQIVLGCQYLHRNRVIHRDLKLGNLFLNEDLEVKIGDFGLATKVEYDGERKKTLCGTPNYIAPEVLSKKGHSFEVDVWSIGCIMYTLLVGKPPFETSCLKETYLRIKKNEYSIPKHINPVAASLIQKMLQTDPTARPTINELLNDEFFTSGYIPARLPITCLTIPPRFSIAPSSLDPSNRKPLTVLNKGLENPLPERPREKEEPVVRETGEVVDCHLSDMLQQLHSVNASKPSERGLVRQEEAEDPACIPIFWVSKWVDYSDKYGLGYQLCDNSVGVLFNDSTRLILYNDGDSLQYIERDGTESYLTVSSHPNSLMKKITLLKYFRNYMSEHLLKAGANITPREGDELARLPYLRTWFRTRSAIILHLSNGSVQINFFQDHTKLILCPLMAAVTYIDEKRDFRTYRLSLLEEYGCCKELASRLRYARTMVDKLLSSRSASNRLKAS
Sfp PPTase inh: blocks B. subtilis Sfp PPTase activity; Q9F4F7; Potency, µM, inactives show largest response in the series, negative = inhibition, usual class: inhibitors; AID 1490; 310,000 compounds, 3.5% hits; Biochemical Sfp PPTase activity, qHTS;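 also: the enzyme is Sfp with the accession as filed and its product quenches rhodamine fluorescence; 0% = enzyme reaction without inhibitor and -100% = no enzyme wells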
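Fluorescence-quenching assay: 15 nM Sfp-PPTase preincubated 15 min at room temperature with compound, then 5 uM rhodamine-CoA and 12.5 uM BHQ-2-labelled YbbR peptide added. Fluorescence (ex 525/em 598 nm) read at start and after 30 min; difference gives rate.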
* hit, by the source's call; ! = not confirmed by another sample; [ ] = remark or other dose. A selection: hits, their analogues and other compounds. The true share with any hit is near 4.2%. Calls follow the shape of the dose curve; as a rule, active = well fitted curve in the direction sought with a large enough effect; inconclusive = small, poorly fitted or top-dose-only effect, or another doubt; inactive = no such curve, though single readings can be large; an effect the other way counts as inactive or inconclusive. Unless noted, % is scaled to controls: 0 for no effect and ±100 for the full control effect; potency is read from the fitted curve at half-maximal effect.

Results for O=C(COc1ccc(CO)cc1Cl)Nc1ccc(F)cc1 ?
ALOX12 inh: -16.9%; VDR inh: 27.5%; PLK1 PBD block: -13.8%; Sfp PPTase inh: 0.6%

Results for CCC(C)(C(=O)NC1CCCCC1)N(C(=O)Cc1cccs1)c1ccccc1 (stereo not given) ?
ALOX12 inh: 3.9%; VDR inh: -11.2%; PLK1 PBD block: -10.7%; Sfp PPTase inh: 25.2%

What do the screens show for `C=CCSc1ccccc1NC(=O)c1cc(C)cc(C)c1`?
ALOX12 inh: 35.5µM*

How did Cc1cc(C(C)(C)C)cc(C)c1Cn1c2[n+](c3ccc(C(F)(F)F)cc31)CCCCC2 do in these assays?
ALOX12 inh: 35.5µM*; VDR inh: -21.0%; PLK1 PBD block: 0.1%; Sfp PPTase inh: -23.8%

Results for CC(C)OP(=O)(OC(C)C)C1(NS(=O)(=O)c2ccc(Cl)cc2)C=C(Cl)C(=O)C(Cl)=C1 ?
ALOX12 inh: inconclusive; VDR inh: -4.0%; PLK1 PBD block: -7.4%; Sfp PPTase inh: 89.1µM*

How did COc1ccc(C)cc1NC(=O)CSc1nnc(COc2ccccc2)n1Cc1ccco1 do in these assays?
ALOX12 inh: inconclusive; VDR inh: 8.7%; PLK1 PBD block: -14.6%; Sfp PPTase inh: 79.4µM*

How did NC(=O)c1ccc(-n2nnnc2SCC(=O)c2ccc(O)c(O)c2)cc1 do in these assays?
ALOX12 inh: inconclusive; VDR inh: 7.2%; PLK1 PBD block: 2.6%; Sfp PPTase inh: inconclusive

Results for CCN(CC)CCC(=O)c1ccc(F)cc1 ?
ALOX12 inh: 0.3%; VDR inh: -6.6%; PLK1 PBD block: 10.6µM*; Sfp PPTase inh: -5.5%

How did O=c1cc2c(=O)oc3cc(O)c(O)oc3c2c(O)c1O do in these assays?
ALOX12 inh: -18.9%; VDR inh: -4.3%; PLK1 PBD block: inconclusive; Sfp PPTase inh: 5.01µM*

Results for CCOCCCNc1nc(-c2ccc3[nH]c(=O)[nH]c3c2)cs1 ?
ALOX12 inh: -6.1%

What do the screens show for `CCOC(=O)C(=O)NCc1ccc(/C=C2/N=C(C)C(C(=O)OCC)=C2O)o1`?
ALOX12 inh: -25.8%; VDR inh: -24.4%; PLK1 PBD block: -18.1%; Sfp PPTase inh: 22.4µM*

Results for O=C(N[C@H]1CO[C@H]2[C@@H]1OC[C@@H]2n1nnnc1-c1ccc2c(c1)OCO2)c1ccc(C(F)(F)F)cc1 ?
ALOX12 inh: -24.0%

What do the screens show for `Cc1ccccc1CNC(=O)c1cnc2ccccc2n1`?
ALOX12 inh: 4.47µM*

What do the screens show for `Fc1ccc(NC(=S)Nc2cc(-c3ccccc3)[nH]n2)cc1Cl`?
ALOX12 inh: 28.2µM*; VDR inh: -11.8%; PLK1 PBD block: -6.8%; Sfp PPTase inh: 6.6%

Results for O=C(O)C(Cc1cn[nH]n1)=NO ?
VDR inh: -9.2%; PLK1 PBD block: -0.2%; Sfp PPTase inh: 79.4µM*

What do the screens show for `Cc1ccc(C2(c3ccc(O)cc3)CCCCC2)cc1`?
ALOX12 inh: -86.4%

What do the screens show for `C=C1CCN(C(Cc2ccccc2)C(=O)NCc2ccccc2)S(=O)(=O)c2ccccc21` (stereo not given)?
VDR inh: -16.7%; Sfp PPTase inh: 12.9%

How did Cc1nnnn1/C(=C\c1ccccc1)C(=O)OCC(=O)Nc1ccc(Cl)cc1F do in these assays?
ALOX12 inh: inconclusive; VDR inh: 39.8µM*; PLK1 PBD block: -29.4%

How did COC(=O)CO[C@@H]1CO[C@H]2[C@@H]1OC[C@@H]2NC(=S)Nc1cc(C)cc(C)c1 do in these assays?
ALOX12 inh: 70.8µM*

What do the screens show for `COc1cccc(CN2CCN(C(=O)c3ccc(-c4ccccc4)cc3)CC2)c1OC`?
ALOX12 inh: inconclusive; VDR inh: 1.8%; PLK1 PBD block: 29.9µM*; Sfp PPTase inh: -1.9%

How did COc1ccccc1NC(=O)c1cc(Cl)ccc1NC(=O)c1ccco1 do in these assays?
ALOX12 inh: 20.7%; VDR inh: -4.0%; PLK1 PBD block: -3.3%; Sfp PPTase inh: 6.4%

Results for CCCSC1=C(C#N)C(c2cccs2)CC(=O)N1 (stereo not given) ?
ALOX12 inh: 93.3%; VDR inh: -8.3%; PLK1 PBD block: 23.8µM*; Sfp PPTase inh: 25.1µM*

How did COCCn1c(N2CCN(Cc3ccc(Br)cc3)CC2)nc2c1c(=O)[nH]c(=O)n2C do in these assays?
ALOX12 inh: -5.6%

Results for CN(c1ccc(C(=O)Nc2ccccc2C(=O)N2CCOCC2)cc1)S(C)(=O)=O ?
ALOX12 inh: 0.0%; VDR inh: 1.2%; PLK1 PBD block: -5.1%; Sfp PPTase inh: 20.4%

How did CC(C)CN(C(=O)COC(=O)c1ccc2c(c1)NC(=O)CS2)C1CCS(=O)(=O)C1 (stereo not given) do in these assays?
ALOX12 inh: inconclusive; VDR inh: -19.4%; PLK1 PBD block: 21.2µM*; Sfp PPTase inh: 50.1µM*

How did CCC(=O)Nc1nnc(SCc2ccccc2F)s1 do in these assays?
ALOX12 inh: -1.6%; VDR inh: -27.6%; PLK1 PBD block: -13.7%; Sfp PPTase inh: 26.1%

What do the screens show for `CC(C)C(=O)Nc1ccc(C2OC(=O)N(Cc3ccc(F)cc3)C2C(=O)NC2CC2)cc1` (stereo not given)?
ALOX12 inh: -6.3%

Results for N#Cc1c(NC(=O)CCC(=O)O)sc2c1CCCC2 ?
ALOX12 inh: 1.5%; VDR inh: -1.3%; PLK1 PBD block: -16.0%; Sfp PPTase inh: 0.0%

How did O=C(C1=C(O)C(=O)N(CCN2CCOCC2)C1c1cccs1)c1cc2ccccc2o1 (stereo not given) do in these assays?
ALOX12 inh: 7.08µM*; VDR inh: -13.1%; PLK1 PBD block: -8.4%

How did COc1cc(-c2nc(S(=O)(=O)c3ccc(Cl)cc3)c(N3CCOCC3)o2)cc(OC)c1OC do in these assays?
ALOX12 inh: -8.3%; VDR inh: -16.5%; PLK1 PBD block: -4.4%; Sfp PPTase inh: 19.2%

What do the screens show for `CCC(=O)N[C@@H]1CC(C(C)(C)NC(=O)CC)CC=C1C` (stereo not given in full)?
ALOX12 inh: 0.0%; VDR inh: inconclusive; PLK1 PBD block: 29.9µM*; Sfp PPTase inh: 18.1%

Results for CCOC(=O)Nc1ccc2c(c1)C(=NNC(=S)NC)c1ccccc1-2 ?
ALOX12 inh: 39.8µM*; PLK1 PBD block: -3.2%
